Holding throughout (assay): PBM; 200 nM protein, PBS
Holding throughout (settings): dsDNA, one strand shown

Assay [1] has as its target T1, SIX6 (Homo sapiens, UniProt O95475 114-200, L167I).
T1 sequence: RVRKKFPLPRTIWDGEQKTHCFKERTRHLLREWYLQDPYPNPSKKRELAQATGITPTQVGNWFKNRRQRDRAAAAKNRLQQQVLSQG

The target of assay [2] is T2, SIX6 (Homo sapiens, UniProt O95475 114-200, L143V).
T2 sequence: T1 sequence with L30V, I54L

In assay [3] the target is T3, SIX6 (Homo sapiens, UniProt O95475 114-200, H141N).
T3 sequence: T1 sequence with H28N, I54L

For assay [4], the target named is T4, SIX6 (Homo sapiens, UniProt O95475 114-200, T165P).
T4 sequence: T1 sequence with T52P, I54L

For assay [5], the target named is T5, SIX6 (Homo sapiens, UniProt O95475 114-200, L167M).
T5 sequence: T1 sequence with I54M

The target in assay [6] is T6, SIX6 (Homo sapiens, UniProt O95475 114-200, L143M).
T6 sequence: T1 sequence with L30M, I54L

Assay [7] concerns the target T7, SIX6 (Homo sapiens, UniProt O95475 114-200, L143I).
T7 sequence: T1 sequence with L30I, I54L

The target in assay [8] is T8, SIX6 (Homo sapiens, UniProt O95475 114-200, T165G).
T8 sequence: T1 sequence with T52G, I54L

For assay [9], the target named is T9, SIX6 (Homo sapiens, UniProt O95475 114-200, T139Q).
T9 sequence: T1 sequence with T26Q, I54L

Assay [10] addresses T10, SIX6 (Homo sapiens, UniProt O95475 114-200, T165A).
T10 sequence: T1 sequence with T52A, I54L

The target of assay [11] is T11, SIX6 (Homo sapiens, UniProt O95475 114-200, L167V).
T11 sequence: T1 sequence with I54V

Assay [12] addresses T12, SIX6 (Homo sapiens, UniProt O95475 114-200).
T12 sequence: T1 sequence with I54L

Assay [13] addresses T13, SIX6 (Homo sapiens, UniProt O95475 114-200, T165I).
T13 sequence: T1 sequence with T52I, I54L

Positions count from the first letter of the chain named.

As to CGCGCCGC, the binding signal was 9.05 upbm affinity estimate (log intensity, higher = more binding, comparable within an allelic series) in the assay with SIX6 [1]; 9.06 upbm affinity estimate (log intensity, higher = more binding, comparable within an allelic series) in the assay with SIX6 [2]; 9.06 upbm affinity estimate (log intensity, higher = more binding, comparable within an allelic series) with SIX6 [3]; 9.04 upbm affinity estimate (log intensity, higher = more binding, comparable within an allelic series) in the assay with SIX6 [4]; 9.05 upbm affinity estimate (log intensity, higher = more binding, comparable within an allelic series) in the assay with SIX6 [5]; 9.02 upbm affinity estimate (log intensity, higher = more binding, comparable within an allelic series) with SIX6 [6]. Also, the binding signal was 9.02 upbm affinity estimate (log intensity, higher = more binding, comparable within an allelic series) with SIX6 [7]; 9.01 upbm affinity estimate (log intensity, higher = more binding, comparable within an allelic series) with SIX6 [8]; 9.07 upbm affinity estimate (log intensity, higher = more binding, comparable within an allelic series) with SIX6 [9]; 9.12 upbm affinity estimate (log intensity, higher = more binding, comparable within an allelic series) with SIX6 [10]; 9.02 upbm affinity estimate (log intensity, higher = more binding, comparable within an allelic series) in the assay with SIX6 [11]; 9.09 upbm affinity estimate (log intensity, higher = more binding, comparable within an allelic series) with SIX6 [12]. Further, the binding signal in the assay with SIX6 [13] was 9.04 upbm affinity estimate (log intensity, higher = more binding, comparable within an allelic series).
Turning to ACGTATCA, the binding signal with SIX6 [1] was 11.3 upbm affinity estimate (log intensity, higher = more binding, comparable within an allelic series); in the assay with SIX6 [2], 10.3 upbm affinity estimate (log intensity, higher = more binding, comparable within an allelic series); with SIX6 [3], 11.3 upbm affinity estimate (log intensity, higher = more binding, comparable within an allelic series); with SIX6 [4] it was 9.82 upbm affinity estimate (log intensity, higher = more binding, comparable within an allelic series); with SIX6 [5] it was 10.7 upbm affinity estimate (log intensity, higher = more binding, comparable within an allelic series); in the assay with SIX6 [6], 11.1 upbm affinity estimate (log intensity, higher = more binding, comparable within an allelic series). In addition, the binding signal with SIX6 [7] was 10.4 upbm affinity estimate (log intensity, higher = more binding, comparable within an allelic series); with SIX6 [8], 11.3 upbm affinity estimate (log intensity, higher = more binding, comparable within an allelic series); with SIX6 [9], 11.3 upbm affinity estimate (log intensity, higher = more binding, comparable within an allelic series); with SIX6 [10], 11.2 upbm affinity estimate (log intensity, higher = more binding, comparable within an allelic series); with SIX6 [11] it was 11.1 upbm affinity estimate (log intensity, higher = more binding, comparable within an allelic series); in the assay with SIX6 [12], 11.1 upbm affinity estimate (log intensity, higher = more binding, comparable within an allelic series). In the assay with SIX6 [13], the binding signal was 11 upbm affinity estimate (log intensity, higher = more binding, comparable within an allelic series).
Take ATGGTATC: the binding signal in the assay with SIX6 [1] is 11 upbm affinity estimate (log intensity, higher = more binding, comparable within an allelic series); in the assay with SIX6 [2], 10.3 upbm affinity estimate (log intensity, higher = more binding, comparable within an allelic series); in the assay with SIX6 [3], 11 upbm affinity estimate (log intensity, higher = more binding, comparable within an allelic series); with SIX6 [4], 9.62 upbm affinity estimate (log intensity, higher = more binding, comparable within an allelic series); with SIX6 [5], 10.6 upbm affinity estimate (log intensity, higher = more binding, comparable within an allelic series); with SIX6 [6] it was 10.7 upbm affinity estimate (log intensity, higher = more binding, comparable within an allelic series). Also, the binding signal in the assay with SIX6 [7] was 10.4 upbm affinity estimate (log intensity, higher = more binding, comparable within an allelic series); with SIX6 [8], 11.1 upbm affinity estimate (log intensity, higher = more binding, comparable within an allelic series); in the assay with SIX6 [9], 11.2 upbm affinity estimate (log intensity, higher = more binding, comparable within an allelic series); with SIX6 [10], 10.9 upbm affinity estimate (log intensity, higher = more binding, comparable within an allelic series); with SIX6 [11], 10.8 upbm affinity estimate (log intensity, higher = more binding, comparable within an allelic series); with SIX6 [12], 10.9 upbm affinity estimate (log intensity, higher = more binding, comparable within an allelic series). The binding signal with SIX6 [13] is 10.8 upbm affinity estimate (log intensity, higher = more binding, comparable within an allelic series).
Turning to GTATATCA, the binding signal in the assay with SIX6 [1] was 11.2 upbm affinity estimate (log intensity, higher = more binding, comparable within an allelic series); in the assay with SIX6 [2] it was 10.5 upbm affinity estimate (log intensity, higher = more binding, comparable within an allelic series); with SIX6 [3] it was 11.3 upbm affinity estimate (log intensity, higher = more binding, comparable within an allelic series); with SIX6 [4] it was 9.99 upbm affinity estimate (log intensity, higher = more binding, comparable within an allelic series); with SIX6 [5] it was 10.9 upbm affinity estimate (log intensity, higher = more binding, comparable within an allelic series); in the assay with SIX6 [6], 11.1 upbm affinity estimate (log intensity, higher = more binding, comparable within an allelic series). The binding signal was 10.5 upbm affinity estimate (log intensity, higher = more binding, comparable within an allelic series) with SIX6 [7]; 11.2 upbm affinity estimate (log intensity, higher = more binding, comparable within an allelic series) with SIX6 [8]; 11.2 upbm affinity estimate (log intensity, higher = more binding, comparable within an allelic series) with SIX6 [9]; 11.2 upbm affinity estimate (log intensity, higher = more binding, comparable within an allelic series) in the assay with SIX6 [10]; 11 upbm affinity estimate (log intensity, higher = more binding, comparable within an allelic series) with SIX6 [11]; 11.1 upbm affinity estimate (log intensity, higher = more binding, comparable within an allelic series) with SIX6 [12]. The binding signal with SIX6 [13] is 11.2 upbm affinity estimate (log intensity, higher = more binding, comparable within an allelic series).
On to ATACACCA, for which the binding signal in the assay with SIX6 [1] is 10.4 upbm affinity estimate (log intensity, higher = more binding, comparable within an allelic series); in the assay with SIX6 [2] it was 10.1 upbm affinity estimate (log intensity, higher = more binding, comparable within an allelic series); with SIX6 [3], 10.6 upbm affinity estimate (log intensity, higher = more binding, comparable within an allelic series); in the assay with SIX6 [4], 9.67 upbm affinity estimate (log intensity, higher = more binding, comparable within an allelic series); with SIX6 [5] it was 10.2 upbm affinity estimate (log intensity, higher = more binding, comparable within an allelic series); with SIX6 [6], 10.4 upbm affinity estimate (log intensity, higher = more binding, comparable within an allelic series). The binding signal was 10.2 upbm affinity estimate (log intensity, higher = more binding, comparable within an allelic series) in the assay with SIX6 [7]; 10.8 upbm affinity estimate (log intensity, higher = more binding, comparable within an allelic series) with SIX6 [8]; 10.8 upbm affinity estimate (log intensity, higher = more binding, comparable within an allelic series) in the assay with SIX6 [9]; 10.6 upbm affinity estimate (log intensity, higher = more binding, comparable within an allelic series) with SIX6 [10]; 10.2 upbm affinity estimate (log intensity, higher = more binding, comparable within an allelic series) in the assay with SIX6 [11]; 10.5 upbm affinity estimate (log intensity, higher = more binding, comparable within an allelic series) in the assay with SIX6 [12]. Also, the binding signal in the assay with SIX6 [13] was 10.5 upbm affinity estimate (log intensity, higher = more binding, comparable within an allelic series).
For CCGGGGCC, the binding signal with SIX6 [1] is 9.14 upbm affinity estimate (log intensity, higher = more binding, comparable within an allelic series); with SIX6 [2] it was 8.96 upbm affinity estimate (log intensity, higher = more binding, comparable within an allelic series); with SIX6 [3], 9.12 upbm affinity estimate (log intensity, higher = more binding, comparable within an allelic series); with SIX6 [4], 8.97 upbm affinity estimate (log intensity, higher = more binding, comparable within an allelic series); with SIX6 [5] it was 9.04 upbm affinity estimate (log intensity, higher = more binding, comparable within an allelic series); in the assay with SIX6 [6], 9.04 upbm affinity estimate (log intensity, higher = more binding, comparable within an allelic series). Besides, the binding signal with SIX6 [7] was 9.01 upbm affinity estimate (log intensity, higher = more binding, comparable within an allelic series); in the assay with SIX6 [8], 9.1 upbm affinity estimate (log intensity, higher = more binding, comparable within an allelic series); in the assay with SIX6 [9], 9.26 upbm affinity estimate (log intensity, higher = more binding, comparable within an allelic series); in the assay with SIX6 [10], 9.1 upbm affinity estimate (log intensity, higher = more binding, comparable within an allelic series); in the assay with SIX6 [11], 9.05 upbm affinity estimate (log intensity, higher = more binding, comparable within an allelic series); in the assay with SIX6 [12], 9.09 upbm affinity estimate (log intensity, higher = more binding, comparable within an allelic series). The binding signal with SIX6 [13] was 9.09 upbm affinity estimate (log intensity, higher = more binding, comparable within an allelic series).

The values above are taken from article PMC11006913.
